This note sets out measurements from PMC4336329 (PLoS ONE, 2015).

The campaign covered roughly 310,000 compounds. About 14,000 (4.5%) showed an effect of 50% or more. The effect is printed as a negative number. Only a selection was taken, and strong results are over-represented in it overall.
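Also: peak tail current of the secondary pulse compared with the same well before compound.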

The target in the assay is human ether-à-go-go-related gene (hERG) potassium channel (human, UniProt Q12809). Kind of assay: primary screen, population patch clamp on CHO cells stably expressing hERG; higher = less effect of the substance.
Sequence of human ether-à-go-go-related gene (hERG) potassium channel (Q12809 whole entry, looked up): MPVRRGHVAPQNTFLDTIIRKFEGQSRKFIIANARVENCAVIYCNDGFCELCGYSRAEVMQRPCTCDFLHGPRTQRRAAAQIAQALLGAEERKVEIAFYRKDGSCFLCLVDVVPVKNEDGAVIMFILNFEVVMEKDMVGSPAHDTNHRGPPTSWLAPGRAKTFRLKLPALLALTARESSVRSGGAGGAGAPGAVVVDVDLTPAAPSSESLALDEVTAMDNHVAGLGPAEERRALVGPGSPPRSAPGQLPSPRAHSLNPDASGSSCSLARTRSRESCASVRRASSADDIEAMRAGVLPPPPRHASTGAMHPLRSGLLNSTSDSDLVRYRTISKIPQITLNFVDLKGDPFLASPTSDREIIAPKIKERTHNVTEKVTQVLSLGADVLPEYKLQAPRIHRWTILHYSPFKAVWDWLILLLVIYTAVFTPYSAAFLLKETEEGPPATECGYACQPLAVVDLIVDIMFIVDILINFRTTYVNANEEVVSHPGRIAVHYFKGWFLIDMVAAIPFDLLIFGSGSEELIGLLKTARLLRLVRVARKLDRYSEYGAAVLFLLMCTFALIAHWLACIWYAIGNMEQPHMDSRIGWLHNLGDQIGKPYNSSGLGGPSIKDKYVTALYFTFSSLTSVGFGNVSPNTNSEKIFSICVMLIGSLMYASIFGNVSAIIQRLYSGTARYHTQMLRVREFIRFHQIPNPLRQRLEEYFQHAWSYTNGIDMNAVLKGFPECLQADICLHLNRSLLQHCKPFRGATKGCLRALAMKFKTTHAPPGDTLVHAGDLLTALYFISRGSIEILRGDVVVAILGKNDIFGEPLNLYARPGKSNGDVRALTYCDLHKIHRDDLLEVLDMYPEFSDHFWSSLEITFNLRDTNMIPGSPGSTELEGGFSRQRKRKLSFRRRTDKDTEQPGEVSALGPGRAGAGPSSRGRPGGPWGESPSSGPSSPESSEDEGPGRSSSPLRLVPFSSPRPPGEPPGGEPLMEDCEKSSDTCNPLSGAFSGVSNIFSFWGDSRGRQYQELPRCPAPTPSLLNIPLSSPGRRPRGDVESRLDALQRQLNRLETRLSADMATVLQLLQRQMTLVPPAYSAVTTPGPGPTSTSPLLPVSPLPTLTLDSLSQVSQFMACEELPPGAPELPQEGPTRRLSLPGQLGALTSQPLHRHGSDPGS
As to `CCCCN(CCCC)c1nc(-c2ccncc2)nc2ccccc12`, the “hERG current change (%, negative = inhibition) at 10uM” value is -0.281%.

In the case of `Cc1ccc(NC(=S)N(CCCN2CCC(C)CC2)Cc2ccco2)cc1`, the “hERG current change (%, negative = inhibition) at 10uM” value is recorded as -72%.

Regarding `Cc1ccsc1C(=O)C1CCCN(Cc2cc(C(C)C)n[nH]2)C1` (centres unmarked), the “hERG current change (%, negative = inhibition) at 10uM” value worked out at -43.9%.

For `Cc1ccc(-n2nnnc2SCC(=O)NC2CCCc3ccccc32)c(C)c1` (centres unmarked), the “hERG current change (%, negative = inhibition) at 10uM” value is reported as -7.69%.

Consider `CCCc1nn(C)c(C(=O)Nc2ccc3ccccc3c2)c1Cl`, for which the “hERG current change (%, negative = inhibition) at 10uM” value stood at 8.62%.

Take `CCN1C(=O)[C@H]2[C@@H](c3ccc(Cl)cc3)N3C(=O)CN(CCOC)C(=O)[C@@]3(C)[C@H]2C1=O`: the “hERG current change (%, negative = inhibition) at 10uM” value is reported as 3.18%.

Take `Clc1ccc(CNc2nnnn2-c2ccccc2)c(Cl)c1`: the “hERG current change (%, negative = inhibition) at 10uM” value is reported as 20.7%.

Take `Cn1c(=O)c2c(ncn2CC(COCc2ccccc2Cl)OCc2ccccc2Cl)n(C)c1=O` (centres unmarked): the “hERG current change (%, negative = inhibition) at 10uM” value is given as -33.6%.

In the case of `COc1ccc(CN2C(=O)CCC(C(=O)O)C2c2ccccc2)cc1` (centres unmarked), the “hERG current change (%, negative = inhibition) at 10uM” value is 25.6%.

With `COc1ccc(CCNC(=O)C23CN(Cc4ccccc4)CC2C(c2ccc([N+](=O)[O-])cc2)=NO3)cc1` (centres unmarked), the “hERG current change (%, negative = inhibition) at 10uM” value was -74.8%.

On to `C/C(=N\N1CCN(Cc2ccc(Cl)cc2)CC1)c1ccc([N+](=O)[O-])cc1`, for which the “hERG current change (%, negative = inhibition) at 10uM” value was -72.6%.

`COc1ccccc1C(=O)NCCOc1ccc(C)c(C)c1`: the “hERG current change (%, negative = inhibition) at 10uM” value is reported as 18.5%.

For `COc1ccc(C(C)(C)C)cc1NC(=O)C1C2C=CC(C2)C1C(=O)O` (centres unmarked), the “hERG current change (%, negative = inhibition) at 10uM” value is 12.5%.

As for `OC1(c2ccccc2)CN(c2ccccc2)C2=[N+]1CCS2.[Br-]` (centres unmarked), the “hERG current change (%, negative = inhibition) at 10uM” value was determined as -28.1%.

For `O=C(NCCCN1CCOCC1)c1cc2c(s1)-c1ccccc1OC2`, the “hERG current change (%, negative = inhibition) at 10uM” value is -44.5%.

As to `COc1cccc(-c2nc(C(=O)NCCCN3CCOCC3)cc3c2[nH]c2ccccc23)c1`, the “hERG current change (%, negative = inhibition) at 10uM” value is -65.3%.

Consider `CN(C)c1ccc(NC(=O)CN2CCN(S(=O)(=O)c3cc(Cl)ccc3Cl)CC2)cc1`, for which the “hERG current change (%, negative = inhibition) at 10uM” value is -1.09%.

For the molecule `COc1ccc(C(CNC(=O)c2ccc(C)c(S(=O)(=O)Nc3ccccc3OC)c2)N2CCCC2)cc1` (centres unmarked), the “hERG current change (%, negative = inhibition) at 10uM” value is -66.2%.

For the molecule `O=C(NCCNc1ccccc1[N+](=O)[O-])c1ccccc1F`, the “hERG current change (%, negative = inhibition) at 10uM” value is 4.11%.

Regarding `CN(C)CCNc1ccc(Cl)cc1[N+](=O)[O-]`, the “hERG current change (%, negative = inhibition) at 10uM” value came out at -18.7%.

Take `COc1ccccc1OCC(=O)NCCSCc1ccccc1Cl`: the “hERG current change (%, negative = inhibition) at 10uM” value is on record as -22.6%.

As to `Cc1ccc2oc(=O)c(/C=C(\O)C(C)(C)C)nc2c1`, the “hERG current change (%, negative = inhibition) at 10uM” value worked out at 17.1%.

As to `COc1ccc(CC(=O)NCc2nnc(SCC(=O)c3ccc(OC)cc3)n2C)cc1`, the “hERG current change (%, negative = inhibition) at 10uM” value came to -3.61%.

Take `Cc1ccc2c(C)c(C(=O)N3CCN(C4CCS(=O)(=O)C4)CC3)oc2c1C` (centres unmarked): the “hERG current change (%, negative = inhibition) at 10uM” value is given as -4.49%.

`C/C(=C\c1cc(C(=O)O)c(C)o1)CO`: the “hERG current change (%, negative = inhibition) at 10uM” value amounted to 12.9%.

`CC(=O)Nc1ccc(S(=O)(=O)N2CCC(N(C)CCC(C)C)CC2)cc1.Cl`: the “hERG current change (%, negative = inhibition) at 10uM” value was -46.8%.

With `Cc1ccc(C(=O)NNC(=O)CCN2C(=O)C3CCCCC3C2=O)cc1` (centres unmarked), the “hERG current change (%, negative = inhibition) at 10uM” value is -5.88%.

On to `O=S(=O)(Cc1ccccc1)N1CCn2c(nc3ccccc32)C1`, for which the “hERG current change (%, negative = inhibition) at 10uM” value was 9.91%.

Turning to `Clc1ccc2c(c1)C(C1=NCCN1)c1ccccc1CS2.O=C(O)/C=C\C(=O)O` (centres unmarked), the “hERG current change (%, negative = inhibition) at 10uM” value was -8.02%.

Consider `Cc1cc(Cl)c(OCCCN(C)C)c(Br)c1.O=C(O)C(=O)O`, for which the “hERG current change (%, negative = inhibition) at 10uM” value amounted to -40.4%.

For `Cn1c(=O)c2c(nc(CN3CCc4ccccc4C3)n2Cc2ccccc2)n(C)c1=O`, the “hERG current change (%, negative = inhibition) at 10uM” value was -17.5%.

Consider `CC(C)N(CCn1c(SCC(=O)N2CC(=O)Nc3ccccc32)nc2ccccc2c1=O)C(C)C`, for which the “hERG current change (%, negative = inhibition) at 10uM” value is given as -76.6%.

Consider `CSCC(=O)N1CCC(n2nccc2NC(=O)CCCc2ccccc2)CC1`, for which the “hERG current change (%, negative = inhibition) at 10uM” value is reported as -17.6%.

For the molecule `CC(=O)NCCNC(=O)c1cccc(NS(=O)(=O)c2ccc3c(c2)OCCO3)c1`, the “hERG current change (%, negative = inhibition) at 10uM” value is -2.65%.

Regarding `Clc1ccc2c(c1)C(c1ccccc1Cl)=NCc1nnc(N3CCN(CCOc4ccccc4)CC3)n1-2.O=C(O)/C=C/C(=O)O`, the “hERG current change (%, negative = inhibition) at 10uM” value is on record as -72.7%.

As to `Cc1ccc(C(=O)N/C(=C/c2cccs2)C(=O)NCc2ccco2)cc1`, the “hERG current change (%, negative = inhibition) at 10uM” value was -15.8%.

Take `Cc1cc(N2CCN(C(=O)Nc3ccc(F)cc3F)CC2)c2ccccc2n1`: the “hERG current change (%, negative = inhibition) at 10uM” value was -72.2%.

Consider `O=C(NCc1ccc(F)cc1)C1CC(=O)N(Cc2ccco2)C1` (centres unmarked), for which the “hERG current change (%, negative = inhibition) at 10uM” value is given as -17%.

In the case of `CCOC(=O)C1=C(CN2CCN(C(=O)c3ccco3)CC2)NC(=O)NC1c1ccc(F)cc1` (centres unmarked), the “hERG current change (%, negative = inhibition) at 10uM” value is on record as -62.9%.

As for `CCN(CC1CCCN(CCc2cccc(F)c2)C1)C(=O)c1cc2ccccc2o1` (centres unmarked), the “hERG current change (%, negative = inhibition) at 10uM” value is on record as -79.6%.

For the molecule `CCCCOc1ccc(C(=O)NCC(=O)N(C)CC(=O)Nc2ccc(N3CCOCC3)cc2)cc1`, the “hERG current change (%, negative = inhibition) at 10uM” value is recorded as -27.4%.

With `COc1ccc(CNC[C@@H](CCCCN(C)Cc2ccc(OC)cc2)N2C[C@H](c3ccccc3)N(CCc3ccc(Cl)c(Cl)c3)C(=O)C2=O)cc1`, the “hERG current change (%, negative = inhibition) at 10uM” value was -80.3%.

On to `CCN(CC)CCOC(=O)C(Cc1ccco1)Cc1cccc2ccccc12.O=C(O)C(=O)O` (centres unmarked), for which the “hERG current change (%, negative = inhibition) at 10uM” value is given as -76.8%.

For the molecule `COc1ccc(N2CCN(CCNC(=O)Nc3ccc([N+](=O)[O-])cc3OC)CC2)cc1`, the “hERG current change (%, negative = inhibition) at 10uM” value is -17.1%.

Regarding `CC(NC(=O)COc1ccccc1Cl)c1ccccc1` (centres unmarked), the “hERG current change (%, negative = inhibition) at 10uM” value was 7.82%.

As to `c1ccc2c(Nc3nc4c(s3)CCCC4)cccc2c1`, the “hERG current change (%, negative = inhibition) at 10uM” value was found to be 2.23%.

With `CC1CCCC(C)N1C(=O)CSc1nnnn1Cc1ccccc1` (centres unmarked), the “hERG current change (%, negative = inhibition) at 10uM” value worked out at -3.54%.

Turning to `O=C1COc2ccc(N3C(=O)c4ccccc4C3=O)cc2N1`, the “hERG current change (%, negative = inhibition) at 10uM” value is 27.5%.

Turning to `CC(C)Oc1ccc(C(=O)NN2C(=O)NC3(CCCCC3)C2=O)cc1`, the “hERG current change (%, negative = inhibition) at 10uM” value came out at 1.38%.

For `COc1ccc(CNC(=O)[C@@H]2CC=C[C@@H]3CCN(Cc4ccc(Cl)c(Cl)c4)C(=O)[C@@H]32)cc1`, the “hERG current change (%, negative = inhibition) at 10uM” value is on record as -8.85%.

As for `O=S(=O)(Nc1ccc2c(c1)nc1n2CCN(Cc2ccccc2)C1)c1ccccc1`, the “hERG current change (%, negative = inhibition) at 10uM” value is -40.1%.

Take `COc1ccc(OC)c(N2C(=O)CC(Cc3ccc(C)cc3)C2=O)c1` (centres unmarked): the “hERG current change (%, negative = inhibition) at 10uM” value came out at -2.87%.

In the case of `O=S(=O)(c1ccc(Br)cc1Cl)N1CC[NH+](CCO)CC1.[Cl-]`, the “hERG current change (%, negative = inhibition) at 10uM” value is on record as 3.35%.

As to `Cc1ccc(NC(=O)CSc2nnc(CNC(=O)c3ccccc3F)o2)cc1`, the “hERG current change (%, negative = inhibition) at 10uM” value was 2.03%.

On to `O=C1N=C(N2CCN(Cc3ccccc3)CC2)S/C1=C/c1cccs1`, for which the “hERG current change (%, negative = inhibition) at 10uM” value is recorded as -41.1%.

As for `CC(C)(C)CN1CCNC(=O)C1CC(=O)NC1Cc2ccccc2C1` (centres unmarked), the “hERG current change (%, negative = inhibition) at 10uM” value was found to be 4.08%.

`O=C(COc1ccccc1O)N1CCN(C(=O)c2ccco2)CC1`: the “hERG current change (%, negative = inhibition) at 10uM” value is on record as -24.8%.

As for `COc1ccc(C(=O)NCC(=O)OC2CCCCC2=O)cc1` (centres unmarked), the “hERG current change (%, negative = inhibition) at 10uM” value was found to be -13.5%.

With `Cc1ccc2nc(-c3ccncc3)c(NC3CCCC3)n2c1`, the “hERG current change (%, negative = inhibition) at 10uM” value is reported as -54.2%.
